Data taken from PubChem BioAssay (NCATS).
Records with an inconclusive call do not appear. Activity calls are given as the source filed them. Calls follow the shape of the dose curve; as a rule, active = well fitted cell-killing curve with a large enough effect; inconclusive = small, poorly fitted or top-dose-only effect, or effect the other way; inactive = no such curve, though single readings can be large or run the other way.

Legend:
[1] = Quantitative High-Throughput drug screen in 47 multiple myeloma cell lines against the NCATS MIPE library collection: OCIMY7_PLB cell viability assay (AID 1918987); also: nearly all actives have a fitted effect of over 65% in size
Procedure, shortened: (§1)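 Readout: median RLU from CellTiter-Glo after 5 min at room temperature. Preceding step was 48 h drug treatment of 500 cells/well at 37 °C, 5% CO2, with DMSO-only and media-only control wells.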

[2] = Quantitative High-Throughput drug screen in 47 multiple myeloma cell lines against the NCATS MIPE library collection: OCIMY5_PLB cell viability assay (AID 1918988); also: nearly all actives have a fitted effect of over 65% in size
Procedure, shortened: as §1

[3] = Quantitative High-Throughput drug screen in 47 multiple myeloma cell lines against the NCATS MIPE library collection: OPM1_PLB cell viability assay (AID 1918989); also: nearly all actives have a fitted effect of over 40% in size
Procedure, shortened: as §1

[4] = Quantitative High-Throughput drug screen in 47 multiple myeloma cell lines against the NCATS MIPE library collection: SKMM1_PLB cell viability assay (AID 1919863); conditions: SKMM1 myeloma viability, CellTiter-Glo ATP, 48 h; viability: active compounds read low; also: nearly all actives have a fitted effect of over 35% in size; as to viability: series mostly up to about 46 µM
Procedure, shortened: as §1

[5] = Quantitative High-Throughput drug screen in 47 multiple myeloma cell lines against the NCATS MIPE library collection: U266_ATCC cell viability assay (AID 1919864); also: nearly all actives have a fitted effect of over 35% in size
Procedure, shortened: as §1

[6] = Quantitative High-Throughput drug screen in 47 multiple myeloma cell lines against the NCATS MIPE library collection: XG6_PLB cell viability assay (AID 1919865); also: nearly all actives have a fitted effect of over 40% in size
Procedure, shortened: as §1

[7] = Quantitative High-Throughput drug screen in 47 multiple myeloma cell lines against the NCATS MIPE library collection: UTMC2_PLB cell viability assay (AID 1919868); also: nearly all actives have a fitted effect of over 55% in size
Procedure, shortened: as §1

[8] = Quantitative High-Throughput drug screen in 47 multiple myeloma cell lines against the NCATS MIPE library collection: PE2_PLB cell viability assay (AID 1919869); also: nearly all actives have a fitted effect of over 35% in size
Procedure, shortened: as §1

[9] = Quantitative High-Throughput drug screen in 47 multiple myeloma cell lines against the NCATS MIPE library collection: XG1_PLB cell viability assay (AID 1919866); also: nearly all actives have a fitted effect of over 35% in size
Procedure, shortened: as §1

[10] = Quantitative High-Throughput drug screen in 47 multiple myeloma cell lines against the NCATS MIPE library collection: VP6_DJ cell viability assay (AID 1919867); also: nearly all actives have a fitted effect of over 40% in size
Procedure, shortened: as §1
Potency is read from the fitted curve at half-maximal effect.

COc1ccc(C(=O)CC(=O)c2ccc(C(C)(C)C)cc2)cc1
active: Potency [1] 3.72 µM | Potency [2] 2.64 µM | Potency [3] 7.43 µM | Potency [4] 5.9 µM | Potency [5] 5.26 µM | Potency [6] 0.743 µM | Potency [7] 3.72 µM | Potency [8] 5.26 µM

CN(C)c1ccc(C(=C2C=CC(=[N+](C)C)C=C2)c2ccc(N(C)C)cc2)cc1
active: Potency [1] 0.0187 µM | Potency [2] 0.0743 µM | Potency [3] 0.0118 µM | Potency [4] 0.0662 µM | Potency [5] 1.05 µM | Potency [6] 0.0833 µM | Potency [9] 0.0235 µM | Potency [10] 0.0296 µM | Potency [7] 0.001 µM | Potency [8] 0.0166 µM

Nc1nc(F)nc2c1ncn2[C@@H]1O[C@H](CO)[C@@H](O)[C@@H]1O
active: Potency [1] 0.118 µM | Potency [2] 0.0743 µM | Potency [3] 0.743 µM | Potency [4] 0.332 µM | Potency [5] 0.296 µM | Potency [6] 0.209 µM | Potency [9] 0.418 µM | Potency [10] 0.132 µM | Potency [7] 0.235 µM | Potency [8] 0.209 µM

CC(C)C[C@H](NC(=O)[C@H](CCc1ccccc1)NC(=O)CN1CCOCC1)C(=O)N[C@@H](Cc1ccccc1)C(=O)N[C@@H](CC(C)C)C(=O)[C@@]1(C)CO1
active: Potency [1] 0.0118 µM | Potency [2] 0.0033 µM | Potency [3] 0.0093 µM | Potency [4] 0.0209 µM | Potency [5] 0.0047 µM | Potency [6] 0.001 µM | Potency [9] 0.001 µM | Potency [10] 0.001 µM | Potency [7] 0.001 µM | Potency [8] 0.001 µM

S=P(N1CC1)(N1CC1)N1CC1
inactive: Potency [2] | Potency [3] | viability [4] 142% | Potency [8]
active: Potency [1] 13.2 µM | Potency [6] 23.5 µM

CC[C@H](C)C(=O)O[C@H]1C[C@@H](C)C=C2C=C[C@H](C)[C@H](CC[C@@H]3C[C@@H](O)CC(=O)O3)[C@H]21
active: Potency [1] 4.69 µM | Potency [2] 16.6 µM | Potency [3] 11.8 µM

CO[C@@]12[C@H](COC(N)=O)C3=C(C(=O)C(C)=C(N)C3=O)N1C[C@@H]1N[C@@H]12
active: Potency [1] 18.7 µM | Potency [2] 26.4 µM | Potency [3] 26.4 µM | Potency [4] 20.9 µM | Potency [5] 20.9 µM | Potency [8] 20.9 µM

CN(C)CCc1c[nH]c2ccc(C[C@H]3COC(=O)N3)cc12
inactive: Potency [1] | Potency [2] | viability [4] 104% | Potency [9] | Potency [10]
active: Potency [6] 3.32 µM

CNS(=O)(=O)CCc1ccc2[nH]cc(C3CCN(C)CC3)c2c1
active: Potency [1] 0.332 µM | Potency [2] 1.18 µM | Potency [3] 5.26 µM | Potency [4] 4.18 µM | Potency [6] 0.372 µM | Potency [9] 0.743 µM | Potency [7] 1.05 µM | Potency [8] 1.66 µM

C1CCC(C(CC2CCCCN2)C2CCCCC2)CC1 (stereo not given)
active: Potency [1] 14.8 µM | Potency [2] 9.35 µM | Potency [3] 10.5 µM | Potency [4] 18.7 µM | Potency [5] 11.8 µM | Potency [6] 20.9 µM | Potency [7] 13.2 µM | Potency [8] 18.7 µM

N=C(N)c1ccc(OCCCCCOc2ccc(C(=N)N)cc2)cc1
active: Potency [1] 2.35 µM | Potency [2] 14.8 µM | Potency [3] 11.8 µM | Potency [4] 20.9 µM | Potency [5] 23.5 µM | Potency [6] 16.6 µM | Potency [9] 4.69 µM | Potency [10] 2.09 µM | Potency [8] 5.9 µM

Cc1ccc(S(=O)(=O)N[C@@H](Cc2ccccc2)C(=O)CCl)cc1
active: Potency [1] 3.32 µM | Potency [2] 7.43 µM | Potency [3] 9.35 µM | Potency [4] 18.7 µM | Potency [5] 18.7 µM | Potency [6] 14.8 µM | Potency [10] 9.35 µM | Potency [7] 13.2 µM | Potency [8] 10.5 µM

COc1cc2nc(N3CCCN(C)CC3)nc(NC3CCN(Cc4ccccc4)CC3)c2cc1OC
active: Potency [1] 6.62 µM | Potency [2] 11.8 µM | Potency [3] 2.35 µM | Potency [4] 7.43 µM | Potency [5] 2.35 µM | Potency [6] 2.35 µM | Potency [10] 4.69 µM | Potency [8] 2.35 µM

CNS(=O)(=O)Cc1ccc2[nH]cc(CCN(C)C)c2c1
active: Potency [8] 14.8 µM
inactive: Potency [1] | Potency [2] | Potency [3] | viability [4] 112% | Potency [6] | Potency [9]

NC(=O)c1cccc(N)c1
active: Potency [1] 4.69 µM | Potency [10] 8.33 µM
inactive: Potency [2] | Potency [3] | viability [4] 132% | Potency [5] | Potency [8]

CCCCc1oc2ccc(NS(C)(=O)=O)cc2c1C(=O)c1ccc(OCCCN(CCCC)CCCC)cc1
active: Potency [1] 18.7 µM | Potency [2] 4.69 µM | Potency [3] 13.2 µM | Potency [4] 18.7 µM | Potency [5] 14.8 µM | Potency [6] 8.33 µM | Potency [8] 23.5 µM

CCCc1nc(C)c2c(=O)[nH]c(-c3cc(S(=O)(=O)N4CCN(CC)CC4)ccc3OCC)nn12
active: Potency [1] 5.9 µM | Potency [2] 5.9 µM | Potency [3] 7.43 µM | Potency [4] 9.35 µM | Potency [5] 5.9 µM | Potency [6] 4.69 µM | Potency [9] 5.9 µM | Potency [10] 5.9 µM | Potency [7] 10.5 µM | Potency [8] 5.9 µM

CN1CCCC(n2nc(Cc3ccc(Cl)cc3)c3ccccc3c2=O)CC1 (stereo not given)
active: Potency [1] 1.18 µM | Potency [2] 1.18 µM | Potency [3] 2.64 µM | Potency [4] 20.9 µM | Potency [5] 2.64 µM | Potency [6] 1.05 µM | Potency [7] 1.87 µM | Potency [8] 7.43 µM
